Read-out in assay [1]: C-C motif chemokine 2 (Homo sapiens) (UniProt P13500)
Description: BSK_KF3CT_MCP1: BioMAP Diversity Plus: KF3CT Assay for Monocyte Chemoattractant Protein 1 (MCP1/CCL2) Biomarker Activity (AID 2283073). To be noted: primary human keratinocytes with fibroblasts; actives raise or lower the signal. The essentials:
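KF3CT skin co-culture (keratinocytes/foreskin fibroblasts), 24 h post-dose; MCP-1 by ELISA; gain/loss of signal fit bidirectionally vs DMSO baseline.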

Read-out in assay [2]: Matrix Metallopeptidase 9 (MMP9), MMP9 (gene 4318)
The assay can be described thus: BSK_KF3CT_MMP9: BioMAP Diversity Plus: KF3CT Assay for Matrix Metallopeptidase 9 (MMP9) Biomarker Activity (AID 2283074).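 On AC50: MMP9 protein level quantified by ELISA in the co-culture.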 To be noted: primary human keratinocytes with fibroblasts; actives raise or lower the signal. The essentials: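 Human keratinocyte and foreskin fibroblast co-culture exposed to chemicals for 24 h; MMP9 biomarker measured by ELISA, bidirectional fitting relative to DMSO; cytotoxicity tracked by SRB total protein staining in parallel cultures.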

Read-out in assay [3]: urokinase plasminogen activator (uPA), PLAU (gene 5328)
The assay can be described thus: BSK_KF3CT_uPA: BioMAP Diversity Plus: KF3CT Assay for urokinase plasminogen activator (uPA) Biomarker Activity (AID 2283075). To be noted: primary human keratinocytes with fibroblasts; actives raise or lower the signal. The essentials: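 Primary human keratinocyte/foreskin fibroblast co-culture exposed to chemical; uPA measured by ELISA at 24 h. Bidirectional fit versus DMSO, with parallel SRB total-protein staining for cytotoxicity.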

Read-out in assay [4]: CD40, CD40 (gene 958)
Description: BSK_LPS_CD40: BioMAP Diversity Plus: LPS Assay for CD40 Biomarker Activity (AID 2283076). To be noted: primary human HUVEC with PBMC; actives raise or lower the signal. The essentials: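 ELISA readout of CD40 in HUVEC/PBMC co-culture (BSK_LPS system), 24 h post-dosing; bidirectional curve fit, DMSO baseline; parallel SRB total-protein staining for cytotoxicity.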

Read-out in assay [5]: E-selectin (Homo sapiens) (UniProt P16581)
The assay can be described thus: BSK_LPS_Eselectin: BioMAP Diversity Plus: LPS Assay for Eselectin Biomarker Activity (AID 2283077). To be noted: primary human HUVEC with PBMC; actives raise or lower the signal. A digest of the protocol: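 ELISA readout of E-selectin, 24 h post-dose, HUVEC + PBMC co-culture (LPS system). Gain or loss of signal vs DMSO baseline, bidirectional fit.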

Read-out in assay [6]: Interleukin-8 (IL8), CXCL8 (gene 3576)
The assay can be described thus: BSK_LPS_IL8: BioMAP Diversity Plus: LPS Assay for Interleukin-8 (IL8) Biomarker Activity (AID 2283078). To be noted: primary human HUVEC with PBMC; actives raise or lower the signal. The essentials: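 HUVEC + PBMC co-culture, LPS-activated; test chemicals dosed, IL-8 read by ELISA at 24 h. Bidirectional curve fit vs DMSO baseline (gain or loss of signal).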

Assay [7] in a line: BSK_LPS_SRB: Viability Assessment in the BioMAP Diversity Plus: LPS Assay (AID 2283079).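 Further: total protein by sulforhodamine B absorbance as a cytotoxicity measure; measured one day after compound addition; fitted in both directions against DMSO so loss or gain of signal counts.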 To be noted: primary human HUVEC with PBMC. A digest of the protocol: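 HUVEC + PBMC co-culture, LPS-stimulated; compound 24 h. 10% TCA fix, 0.1% SRB stain, A560. Bidirectional fit vs DMSO.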
Read-out in assay [8]: Interleukin-1 alpha (IL1a), IL1A (gene 3552)
The assay can be described thus: BSK_LPS_IL1a: BioMAP Diversity Plus: LPS Assay for Interleukin-1 alpha (IL1a) Biomarker Activity (AID 2283080). To be noted: primary human HUVEC with PBMC; actives raise or lower the signal. A digest of the protocol: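 HUVEC/PBMC co-culture, LPS system; 24 h after dosing; IL-1a by ELISA; gain or loss of signal fitted bidirectionally vs DMSO baseline.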

Read-out in assay [9]: Monocyte Chemoattractant Protein-1 (MCP1), CCL2 (gene 6347)
The assay can be described thus: BSK_LPS_MCP1: BioMAP Diversity Plus: LPS Assay for Monocyte Chemoattractant Protein-1 (MCP1) Biomarker Activity (AID 2283081). To be noted: primary human HUVEC with PBMC; actives raise or lower the signal. The essentials:
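ELISA read-out of MCP-1 after 24 h chemical dosing of a human umbilical vein endothelial cell/peripheral blood mononuclear cell co-culture stimulated with LPS. Gain or loss of signal fitted relative to DMSO controls.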

Assay [10] in a line: BSK_LPS_PGE2: BioMAP Diversity Plus: LPS Assay for Prostaglandin E2 (PGE2) Biomarker Activity (AID 2283082). To be noted: primary human HUVEC with PBMC; actives raise or lower the signal. A digest of the protocol: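 Endpoint derived from bidirectional curve fitting versus DMSO of ELISA-measured PGE2 in LPS-stimulated human primary vascular co-culture (HUVEC with PBMC) harvested at 24 h.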

Read-out in assay [11]: Macrophage colony-stimulating factor (MCSF), CSF1 (gene 1435)
The assay can be described thus: BSK_LPS_MCSF: BioMAP Diversity Plus: LPS Assay for Macrophage colony-stimulating factor (MCSF) Biomarker Activity (AID 2283083). To be noted: primary human HUVEC with PBMC; actives raise or lower the signal. A digest of the protocol: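 HUVEC + PBMC co-culture (human primary), 24 h post-dose; M-CSF by ELISA; gain/loss of signal fitted bidirectionally vs DMSO baseline.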

Read-out in assay [12]: Tissue Factor, F3 (gene 2152)
The assay can be described thus: BSK_LPS_TissueFactor: BioMAP Diversity Plus: LPS Assay for Tissue Factor Biomarker Activity (AID 2283084). To be noted: primary human HUVEC with PBMC; actives raise or lower the signal. A digest of the protocol: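 HUVEC/PBMC co-culture, LPS-activated; CD142 ELISA read 24 h post-dose; bidirectional curve fit vs DMSO negative control.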

Read-out in assay [13]: Tumor necrosis factor (Homo sapiens) (UniProt P01375)
Description: BSK_LPS_TNFa: BioMAP Diversity Plus: LPS Assay for Tumour Necrosis Factor alpha (TNFa) Biomarker Activity (AID 2283085). To be noted: primary human HUVEC with PBMC; actives raise or lower the signal. The essentials: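 Primary human vascular co-culture of HUVEC and PBMC; TNFa ELISA 24 h after treatment, analysed as increase or decrease relative to DMSO control.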

Read-out in assay [14]: Vascular cell adhesion molecule 1 (VCAM1), VCAM1 (gene 7412)
The assay can be described thus: BSK_LPS_VCAM1: BioMAP Diversity Plus: LPS Assay for Vascular cell adhesion molecule 1 (VCAM1) Biomarker Activity (AID 2283086). To be noted: primary human HUVEC with PBMC; actives raise or lower the signal. A digest of the protocol: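 Primary human vascular co-culture (umbilical vein endothelium plus PBMC) stimulated with LPS received chemical; 24 h later VCAM-1 was read by ELISA. Overt cytotoxicity was assessed by sulforhodamine B staining of parallel cultures at the same time point.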

Read-out in a further assay: CD38, CD38 (gene 952)
Description: BSK_SAg_CD38: BioMAP Diversity Plus: SAg Assay for CD38 Biomarker Activity (AID 2283087). To be noted: primary human HUVEC with PBMC; actives raise or lower the signal. The essentials: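 Fluorescence ELISA of cell-surface CD38 served as the read-out, with either increase or decrease fitted against DMSO controls. Cells were a human umbilical vein endothelium plus PBMC co-culture under SEB/TSST-1 stimulation, measured 24 h after dosing.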

Read-out in assay [15]: CD40, CD40 (gene 958)
The assay can be described thus: BSK_SAg_CD40: BioMAP Diversity Plus: SAg Assay for CD40 Biomarker Activity (AID 2283088). To be noted: primary human HUVEC with PBMC; actives raise or lower the signal. The essentials:
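HUVEC/PBMC co-culture, 24 h post-dose; CD40 by ELISA, fluorescence intensity; bidirectional fit vs DMSO negative control.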

Read-out in a further assay: CD69, CD69 (gene 969)
The assay can be described thus: BSK_SAg_CD69: BioMAP Diversity Plus: SAg Assay for CD69 Biomarker Activity (AID 2283089). To be noted: primary human HUVEC with PBMC; actives raise or lower the signal. A digest of the protocol: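 ELISA, fluorescence read-out: CD69 on human umbilical vein endothelial cell + PBMC co-culture, 24 h post-dosing. Gain or loss of signal fitted bidirectionally against DMSO baseline.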

Read-out in assay [16]: Monocyte Chemoattractant Protein-1 (MCP1), CCL2 (gene 6347)
The assay can be described thus: BSK_SAg_MCP1: BioMAP Diversity Plus: SAg Assay for Monocyte Chemoattractant Protein-1 (MCP1) Biomarker Activity (AID 2283090). To be noted: primary human HUVEC with PBMC; actives raise or lower the signal. A digest of the protocol: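 MCP-1 levels in the endothelial–PBMC SAg co-culture were quantified by ELISA at 24 h post-dosing; both increases and decreases versus DMSO scored. Cytotoxicity monitored by SRB total protein in parallel cultures.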

Read-out in assay [17]: E-selectin (Homo sapiens) (UniProt P16581)
The assay can be described thus: BSK_SAg_Eselectin: BioMAP Diversity Plus: SAg Assay for Eselectin Biomarker Activity (AID 2283091). To be noted: primary human HUVEC with PBMC; actives raise or lower the signal. The essentials:
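E-selectin ELISA readout at 24 h post-dosing in human umbilical vein endothelial cell/PBMC co-culture; gain or loss of signal fitted relative to DMSO baseline.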

Read-out in assay [18]: Monokine induced gamma interferon (MIG), CXCL9 (gene 4283)
The assay can be described thus: BSK_SAg_MIG: BioMAP Diversity Plus: SAg Assay for Monokine induced gamma interferon (MIG) Biomarker Activity (AID 2283092). To be noted: primary human HUVEC with PBMC; actives raise or lower the signal. A digest of the protocol:
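ELISA readout of MIG/CXCL9; primary human umbilical vein endothelial cells co-cultured with peripheral blood mononuclear cells; 24 h post-dose; gain/loss fit vs DMSO baseline.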

For three compounds, outcome and AC50 results are on record in PubChem BioAssay (EPA / NIEHS).

Calls of active or inactive are those of the source. How the source made its calls: active means hit-call score of the fitted dose curve at least 0.9, where 1 is the maximum; inactive means score below 0.9.

Chain of Tumor necrosis factor (Homo sapiens) (P01375 whole entry, looked up): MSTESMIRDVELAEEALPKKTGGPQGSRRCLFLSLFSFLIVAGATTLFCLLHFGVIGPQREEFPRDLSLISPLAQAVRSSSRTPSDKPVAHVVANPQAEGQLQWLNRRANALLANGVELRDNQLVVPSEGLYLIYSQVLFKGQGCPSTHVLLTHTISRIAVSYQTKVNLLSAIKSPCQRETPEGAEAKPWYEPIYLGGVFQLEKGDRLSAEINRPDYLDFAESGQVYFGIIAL
Chain of E-selectin (Homo sapiens) (P16581 whole entry, looked up): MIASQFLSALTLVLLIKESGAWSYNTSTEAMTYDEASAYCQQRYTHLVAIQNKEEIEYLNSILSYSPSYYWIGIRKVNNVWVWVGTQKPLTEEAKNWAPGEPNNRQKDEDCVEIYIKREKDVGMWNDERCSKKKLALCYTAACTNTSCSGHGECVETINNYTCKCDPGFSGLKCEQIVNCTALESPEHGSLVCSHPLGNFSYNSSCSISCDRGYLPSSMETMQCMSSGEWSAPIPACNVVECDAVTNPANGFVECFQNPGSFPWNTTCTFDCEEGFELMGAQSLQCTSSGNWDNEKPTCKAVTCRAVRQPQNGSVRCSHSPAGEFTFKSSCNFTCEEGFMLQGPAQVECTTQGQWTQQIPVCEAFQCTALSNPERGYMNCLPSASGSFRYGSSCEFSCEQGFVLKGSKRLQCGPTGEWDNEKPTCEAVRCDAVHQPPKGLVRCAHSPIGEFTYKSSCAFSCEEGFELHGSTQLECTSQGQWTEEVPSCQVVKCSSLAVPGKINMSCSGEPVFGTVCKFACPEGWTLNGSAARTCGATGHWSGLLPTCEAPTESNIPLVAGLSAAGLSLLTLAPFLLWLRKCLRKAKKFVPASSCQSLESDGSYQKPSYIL

For the compound `BrCCBr`, the outcome in assay [1] is “inactive”; in [2], “inactive”; in assay [3], “inactive”; with CD40, CD40 (gene 958) [4] it was “inactive”; in assay [5], “inactive”; in [6] it was “inactive”. The result in assay [7], in assay [8], in assay [9], in assay [10], in assay [11] and in [12] was inactive. Besides, the outcome in assay [13] was “inactive”; in assay [14], “inactive”; in the assay with CD38, CD38 (gene 952) it was “inactive”; with CD40, CD40 (gene 958) [15] it was “inactive”; in the assay with CD69, CD69 (gene 969) it was “inactive”; in assay [16], “inactive”. The outcome in [17] and in assay [18] was inactive.
The term AC50 denotes the concentration giving half of the maximal activity seen. Turning to `Oc1cccc2cccnc12`, the AC50 in assay [1] is 2000 nM (active); in assay [2], 2460 nM (active); in assay [3], 2740 nM (active); in [10], 11400 nM (active); in assay [14], 3970 nM (active); in [17], 2770 nM (active). Also, the outcome with CD40, CD40 (gene 958) [4] was “inactive”; in assay [5] it was “inactive”; in assay [6] it was “inactive”; in assay [7], “inactive”; in assay [8], “inactive”; in [9], “inactive”. Besides, the outcome was “inactive” in assay [11]; “inactive” in assay [12]; “inactive” in [13]; “inactive” with CD38, CD38 (gene 952); “inactive” in the assay with CD40, CD40 (gene 958) [15]; “inactive” in the assay with CD69, CD69 (gene 969). In addition, the result in assay [16] and in assay [18] was inactive.
Turning to `CC(C)c1ccc(CO)cc1`, the outcome in [1] is “inactive”; in assay [2] it was “inactive”; in assay [3], “inactive”; with CD40, CD40 (gene 958) [4] it was “inactive”; in assay [5], “inactive”; in [6] it was “inactive”. Also, the outcome in assay [7], in assay [8], in assay [9], in assay [10], in assay [11] and in assay [12] was inactive. The outcome was “inactive” in [13]; “inactive” in assay [14]; “inactive” in the assay with CD38, CD38 (gene 952); “inactive” in the assay with CD40, CD40 (gene 958) [15]; “inactive” in the assay with CD69, CD69 (gene 969); “inactive” in assay [16]. In [18], the outcome was inactive.
